The results in this text go back to PubChem BioAssay.

A number with no mark means an inactive call. For part of these data: Measured potencies and affinities stand elsewhere. Calls of active or inactive are those of the source. Unless noted, no rule for the calls is given here.

Assay [1] can be described thus: antimalarial activity against Dd2 strain (AID 2302;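 active = growth inhibition above 50% at the single 2 µM test dose, taken to imply half-maximal potency below 2 µM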;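 also: 0% = DMSO untreated growth and 100% = chloroquine plus artemisinin killed control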). Particulars: P. falciparum Dd2 in RBCs, LDH growth readout, 72 h; at 2 µM; active compounds read high.
The nature of assay [2]: human hepatoma cell viability loss – ATP luminescence, cytotoxicity control for P. falciparum antimalarial project, primary screen (AID 2303;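 active = inhibition above 50%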;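 also: 0% = DMSO wells and 100% = digitonin-killed cells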). Particulars: HepG2 viability, 24-48 h, at 10 µM, active compounds read high.
Assay [3] deals with L-lactate dehydrogenase (Plasmodium falciparum (isolate CDC / Honduras)) (UniProt Q27743). The experiment in a line: PfLDH activity inhibition – cell lysate, 3D7 strain, counter-screen for P. falciparum growth inhibition project (AID 2304).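 Also: 0% = vehicle and 100% = reference inhibitor.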 Particulars: P. falciparum 3D7 crude extract, LDH APAD/NBT absorbance; at 2 µM; active compounds read high. For orientation: A counterscreen serves to expose hits that act by an unwanted route or on another target.
Chain of L-lactate dehydrogenase (Plasmodium falciparum (isolate CDC / Honduras)) (Q27743 whole entry, looked up): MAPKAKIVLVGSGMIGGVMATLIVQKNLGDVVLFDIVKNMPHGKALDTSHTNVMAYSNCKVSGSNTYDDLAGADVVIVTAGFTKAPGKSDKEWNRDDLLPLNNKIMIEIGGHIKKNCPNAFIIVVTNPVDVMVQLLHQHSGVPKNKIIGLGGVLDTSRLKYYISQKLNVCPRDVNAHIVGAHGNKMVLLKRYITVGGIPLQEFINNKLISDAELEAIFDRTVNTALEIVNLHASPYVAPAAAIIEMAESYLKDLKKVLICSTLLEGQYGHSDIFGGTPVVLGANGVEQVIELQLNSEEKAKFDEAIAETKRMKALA

A short description of assay [4]: inhibition of 3D7 malaria parasite growth – strain 3D7 (AID 2306).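 Also: 0% = DMSO wells and 100% = chloroquine plus artemisinin control wells.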 Particulars: P. falciparum 3D7 erythrocytic growth, LDH absorbance, 72 h; at 2 µM; active compounds read high.
The target of assay [5] is Calcium-dependent protein kinase 1 (Plasmodium falciparum (isolate 3D7)) (UniProt P62344). Description: PfCDPK1 kinase inhibitors, biochemical, TCAMS library (AID 1159585; cut-off not given, nearly all actives have IC50 up to about 0.98 µM;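 also: inhibitors leave more ATP so luminescence rises with inhibition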). Particulars: recombinant PfCDPK1, Kinase-Glo ATP depletion luminescence. In general terms: In Kinase-Glo more light means more ATP remaining.
Chain of Calcium-dependent protein kinase 1 (Plasmodium falciparum (isolate 3D7)) (P62344 whole entry, looked up): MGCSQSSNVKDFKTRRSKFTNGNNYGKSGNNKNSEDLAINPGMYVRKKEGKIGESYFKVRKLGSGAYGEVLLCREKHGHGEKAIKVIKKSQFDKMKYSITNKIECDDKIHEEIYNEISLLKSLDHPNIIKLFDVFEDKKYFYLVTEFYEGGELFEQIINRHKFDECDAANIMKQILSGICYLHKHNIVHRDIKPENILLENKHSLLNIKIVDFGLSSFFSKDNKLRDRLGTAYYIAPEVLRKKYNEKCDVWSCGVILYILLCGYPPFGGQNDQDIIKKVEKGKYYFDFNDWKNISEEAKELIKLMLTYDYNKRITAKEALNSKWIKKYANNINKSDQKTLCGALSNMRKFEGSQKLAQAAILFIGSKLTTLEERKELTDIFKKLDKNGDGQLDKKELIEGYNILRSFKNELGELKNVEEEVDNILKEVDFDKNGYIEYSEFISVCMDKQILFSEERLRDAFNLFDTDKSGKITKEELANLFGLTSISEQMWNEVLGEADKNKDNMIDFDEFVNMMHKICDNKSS
Assay [6] addresses Plasmodium falciparum protein kinase 6 (PK6, PF3D7_1337100) (UniProt Q8IDW1). Description: PfPK6 kinase inhibitors, biochemical, TCAMS library (AID 1159586). As to conditions: recombinant PfPK6, Kinase-Glo ATP depletion luminescence.
Assay [7] deals with Protein kinase 7 (PK7), Plasmodium falciparum 3D7 (PF3D7_0213400) (UniProt Q7YTF7). The experiment in a line: inhibition of Plasmodium PK7 catalytic activity – biochemical, TCAMS antimalarial set, Kinase-Glo luminescence (AID 1159587). As to conditions: recombinant PfPK7, Kinase-Glo ATP depletion luminescence.
Chain of Protein kinase 7 (PK7), Plasmodium falciparum 3D7 (PF3D7_0213400) (Q7YTF7 1-343): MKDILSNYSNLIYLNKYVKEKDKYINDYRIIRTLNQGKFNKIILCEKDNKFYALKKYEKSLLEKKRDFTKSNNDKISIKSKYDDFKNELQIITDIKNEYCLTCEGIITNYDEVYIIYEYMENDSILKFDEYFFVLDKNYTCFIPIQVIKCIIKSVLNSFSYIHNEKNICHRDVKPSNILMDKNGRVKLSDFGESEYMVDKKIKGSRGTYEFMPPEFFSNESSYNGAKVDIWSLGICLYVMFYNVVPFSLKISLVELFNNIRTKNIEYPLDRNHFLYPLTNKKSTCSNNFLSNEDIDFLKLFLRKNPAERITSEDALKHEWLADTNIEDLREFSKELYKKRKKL
Assay [8] addresses Calcium-dependent protein kinase 4 (Plasmodium falciparum (isolate 3D7)) (UniProt Q8IBS5). The experiment in a line: PfCDPK4 kinase inhibitors, biochemical, TCAMS library (AID 1159588; cut-off not given, nearly all actives have IC50 up to about 0.91 µM). Particulars: recombinant PfCDPK4, Kinase-Glo ATP depletion luminescence.

Chain of Plasmodium falciparum protein kinase 6 (PK6, PF3D7_1337100) (Q8IDW1 1-305): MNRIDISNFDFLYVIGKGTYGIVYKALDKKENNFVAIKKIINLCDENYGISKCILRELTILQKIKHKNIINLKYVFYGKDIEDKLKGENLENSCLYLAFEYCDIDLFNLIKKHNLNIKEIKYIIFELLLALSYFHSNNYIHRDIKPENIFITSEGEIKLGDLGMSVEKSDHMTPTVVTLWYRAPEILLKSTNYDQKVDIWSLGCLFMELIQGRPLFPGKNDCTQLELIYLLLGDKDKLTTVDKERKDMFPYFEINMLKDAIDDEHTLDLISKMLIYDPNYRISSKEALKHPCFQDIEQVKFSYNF
Chain of Calcium-dependent protein kinase 4 (Plasmodium falciparum (isolate 3D7)) (Q8IBS5 whole entry, looked up): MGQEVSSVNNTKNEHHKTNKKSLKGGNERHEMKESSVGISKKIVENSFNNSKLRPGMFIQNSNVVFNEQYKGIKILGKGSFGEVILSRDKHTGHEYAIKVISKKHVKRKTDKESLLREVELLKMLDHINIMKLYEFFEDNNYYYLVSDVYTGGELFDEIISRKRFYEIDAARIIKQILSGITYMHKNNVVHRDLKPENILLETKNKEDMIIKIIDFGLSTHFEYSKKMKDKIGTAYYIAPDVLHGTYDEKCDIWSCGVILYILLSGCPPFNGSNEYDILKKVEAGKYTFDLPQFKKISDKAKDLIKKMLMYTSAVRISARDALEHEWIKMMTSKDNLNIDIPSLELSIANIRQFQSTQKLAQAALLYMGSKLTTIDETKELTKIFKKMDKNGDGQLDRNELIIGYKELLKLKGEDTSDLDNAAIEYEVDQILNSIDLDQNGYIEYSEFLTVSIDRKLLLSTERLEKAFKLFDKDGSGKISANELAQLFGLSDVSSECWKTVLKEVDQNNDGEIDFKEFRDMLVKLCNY

For orientation: inhibition means the drop in the measured response relative to a control, in per cent. Regarding `CCCOc1ccc2ccccc2c1CNCCCCCCNCc1c(OCCC)ccc2ccccc12`, the growth inhibition in assay [1] was 90% (active); in assay [4], 94% (active). For the same molecule, the inhibition in assay [2] is 100% (active); in assay [3], 0%. For the same molecule, the outcome in assay [5], in assay [6], in assay [7] and in assay [8] was inactive.

Regarding `O=c1[nH]c(=O)n2c(nc3ccccc32)[nH]1`, the growth inhibition was -1% in assay [1] and 95% (active) in assay [4]. Further, the inhibition in assay [2] is 21%; in assay [3], 6%. The outcome in assay [5], in assay [6], in assay [7] and in assay [8] was inactive.

On to `CC1CN(S(=O)(=O)c2ccc(NC(=O)c3cc(-c4ccccc4O)n[nH]3)cc2)CC(C)O1` (centres undefined), for which the growth inhibition was 93% (active) in assay [1] and 97% (active) in assay [4]. Besides, the inhibition in assay [2] is 21%; in assay [3], 1%. Moreover, the result in assay [5], in assay [6], in assay [7] and in assay [8] was inactive.

Consider `CCC(=O)N(c1ccccc1)C1CCN(CCCC(NC(=O)Nc2cc(C(F)(F)F)cc(C(F)(F)F)c2)c2ccc(Cl)c(Cl)c2)CC1` (centres undefined), for which the values for the growth inhibition in assay [1] and in assay [4] were 18% and 99% (active), respectively. The results for the inhibition in assay [2] and in assay [3] were 29% and -5%, respectively. Further, the outcome in assay [5], in assay [6], in assay [7] and in assay [8] was inactive.

Regarding `CN(CCN)Cc1cccc(-c2cccc(-c3nc4ccc(F)cc4[nH]3)c2)c1`, the growth inhibition in assay [1] is 19%; in assay [4], 95% (active). Further, the inhibition is 20% in assay [2] and 6% in assay [3]. The result in assay [5], in assay [6], in assay [7] and in assay [8] was inactive.

Regarding `COc1ccc2nccc([C@H](O)CN3CCC(NCc4nc5c(F)cccc5[nH]4)CC3)c2c1`, the growth inhibition was 0% in assay [1] and 98% (active) in assay [4]. In addition, the figures for the inhibition in assay [2] and in assay [3] were 0% and -1%, respectively. For the same molecule, the outcome in assay [5], in assay [6], in assay [7] and in assay [8] was inactive.

With `O=C(/C=C/c1ccc(Cl)cc1)NCCCCCN1CCCN(C(=O)Nc2ccc(Cl)c(C(F)(F)F)c2)CC1`, the figures for the growth inhibition in assay [1] and in assay [4] were 1% and 95% (active), respectively. Moreover, the inhibition in assay [2] was 54% (active); in assay [3] it was 1%. Besides, the result in assay [5], in assay [6], in assay [7] and in assay [8] was inactive.

With `COc1cccc(C2C(C(=O)Nc3ccccc3)=C(C)N=c3s/c(=C\c4ccc(O)cc4)c(=O)n32)c1` (centres undefined), the growth inhibition in assay [1] and in assay [4] was 97% (active) each time. Further, the results for the inhibition in assay [2] and in assay [3] were 15% and 6%, respectively. Besides, the outcome in assay [5], in assay [6], in assay [7] and in assay [8] was inactive.

With `COc1cc(N(C)Cc2cnc3nc(N)nc(N)c3n2)cc(OC)c1OC`, the growth inhibition in assay [1] is 2%; in assay [4], 95% (active). Also, the inhibition is 32% in assay [2] and 1% in assay [3]. In addition, the result in assay [5], in assay [6], in assay [7] and in assay [8] was inactive.

For `CC(C)Sc1nncc(-c2cnnc(SC(C)C)n2)n1`, the growth inhibition in assay [1] was 100% (active); in assay [4], 101% (active). For the same molecule, the inhibition was -1% in assay [2] and 2% in assay [3]. Moreover, the outcome in assay [5], in assay [6], in assay [7] and in assay [8] was inactive.

Turning to `CN1CCN(Cc2ccc(-c3ccc4c(Nc5ccc(Oc6ccccc6)cc5)ccnc4c3)o2)CC1`, the growth inhibition in assay [1] and in assay [4] was 99% (active) in each case. For the same molecule, the inhibition in assay [2] was 23%; in assay [3], 0%. Also, the outcome in assay [5], in assay [6], in assay [7] and in assay [8] was inactive.

For `CN1CCN(CCCNc2ncc3c(-c4ccc(NC(=O)Nc5cc(C(F)(F)F)ccc5F)c(F)c4)nn(C)c3n2)CC1`, the growth inhibition is 94% (active) in assay [1] and 98% (active) in assay [4]. For the same molecule, the inhibition in assay [2] is 100% (active); in assay [3], 1%. Also, the outcome in assay [5], in assay [6], in assay [7] and in assay [8] was inactive.

On to `CC(C)CNCc1ccc(-c2cccc(CN(C(=O)NCCc3ccccc3)C3CCN(Cc4ccccc4)CC3)c2)cc1`, for which the growth inhibition is 94% (active) in assay [1] and 100% (active) in assay [4]. The inhibition was 91% (active) in assay [2] and -1% in assay [3]. Also, the result in assay [5], in assay [6], in assay [7] and in assay [8] was inactive.

For the molecule `CN1CCN(CCCN(Cc2cccc(-c3cccc(CNC4CCCC4)c3)c2)C(=O)CCC2CCCC2)CC1`, the values for the growth inhibition in assay [1] and in assay [4] were 96% (active) and 100% (active), respectively. Besides, the inhibition in assay [2] is 35%; in assay [3] it was -3%. Also, the outcome in assay [5], in assay [6], in assay [7] and in assay [8] was inactive.

Turning to `O=C(NCCNc1nc(NCCNC(=O)Nc2ccccc2)c2ccc(=O)n(-c3c(F)cccc3F)c2n1)Nc1ccccc1`, the growth inhibition is 87% (active) in assay [1] and 94% (active) in assay [4]. Moreover, the inhibition is 1% in assay [2] and 6% in assay [3]. Further, the result in assay [5], in assay [6], in assay [7] and in assay [8] was inactive.

Turning to `NCc1ccc(-c2ccccc2CNC2CCN(Cc3ccccc3)CC2)cc1`, the growth inhibition in assay [1] is 3%; in assay [4] it was 94% (active). Further, the inhibition in assay [2] was 20%; in assay [3] it was -2%. Also, the result in assay [5], in assay [6], in assay [7] and in assay [8] was inactive.

As to `c1cc(-c2cc3ccc(C4=NCCN4)cc3[nH]2)ccc1C1=NCCN1`, the growth inhibition in assay [1] is 99% (active); in assay [4], 97% (active). The inhibition in assay [2] is 15%; in assay [3] it was -1%. Besides, the outcome in assay [5], in assay [6], in assay [7] and in assay [8] was inactive.

Take `COc1ccc(NC(=O)c2ccc(-c3nc(-c4ccccc4)cs3)cc2)cc1N1CCN(C)CC1`: the growth inhibition in assay [1] was 13%; in assay [4], 93% (active). Further, the results for the inhibition in assay [2] and in assay [3] were 17% and -3%, respectively. The result in assay [5], in assay [6], in assay [7] and in assay [8] was inactive.
